Test results: PubChem BioAssay
“And” between values parts separate entries of the source, which are not always exact repeats. Equal entries are not always repeated. More than one record can exist for a structure, and the calls need not agree. The source made the active and inactive calls.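 The calls were made as follows, unless noted: active = inhibition above 50%, about 3 SD of the validation set; inactive = the rest.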

Legend:
[1] = yeast AGP1-GFP fluorescence change, single-dose – cell-based, flow cytometry, S. cerevisiae, cherry picks, confirmation (AID 2273;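 active = GFP response above 150% of the DMSO level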;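 also: median GFP channel fluorescence over the whole cell population gate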); conditions: S. cerevisiae AGP1-GFP strain, 3 h, at 10 µM
[2] = target: Integrin beta-1 (Homo sapiens) + Integrin alpha-4 (Homo sapiens) (UniProt P13612+P05556); experiment: alpha4beta1 integrin LIBS antibody binding reduction – U937 cells, HUTS-21 mAb, flow cytometry, validation set, VLA-4 allosteric modulator project, pilot screen (AID 2674); conditions: HUTS-21 LIBS mAb binding, at 6.7 µM, stronger effect = higher value, binding induced by LDV ligand;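 also: antibody binding induced by the VLA-4 ligand LDV present at three times its Kd; 0% = LDV ligand with antibody and no compound and 100% = antibody without LDV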
Integrin beta-1 (Homo sapiens) + Integrin alpha-4 (Homo sapiens), sequence (P05556 whole entry, looked up): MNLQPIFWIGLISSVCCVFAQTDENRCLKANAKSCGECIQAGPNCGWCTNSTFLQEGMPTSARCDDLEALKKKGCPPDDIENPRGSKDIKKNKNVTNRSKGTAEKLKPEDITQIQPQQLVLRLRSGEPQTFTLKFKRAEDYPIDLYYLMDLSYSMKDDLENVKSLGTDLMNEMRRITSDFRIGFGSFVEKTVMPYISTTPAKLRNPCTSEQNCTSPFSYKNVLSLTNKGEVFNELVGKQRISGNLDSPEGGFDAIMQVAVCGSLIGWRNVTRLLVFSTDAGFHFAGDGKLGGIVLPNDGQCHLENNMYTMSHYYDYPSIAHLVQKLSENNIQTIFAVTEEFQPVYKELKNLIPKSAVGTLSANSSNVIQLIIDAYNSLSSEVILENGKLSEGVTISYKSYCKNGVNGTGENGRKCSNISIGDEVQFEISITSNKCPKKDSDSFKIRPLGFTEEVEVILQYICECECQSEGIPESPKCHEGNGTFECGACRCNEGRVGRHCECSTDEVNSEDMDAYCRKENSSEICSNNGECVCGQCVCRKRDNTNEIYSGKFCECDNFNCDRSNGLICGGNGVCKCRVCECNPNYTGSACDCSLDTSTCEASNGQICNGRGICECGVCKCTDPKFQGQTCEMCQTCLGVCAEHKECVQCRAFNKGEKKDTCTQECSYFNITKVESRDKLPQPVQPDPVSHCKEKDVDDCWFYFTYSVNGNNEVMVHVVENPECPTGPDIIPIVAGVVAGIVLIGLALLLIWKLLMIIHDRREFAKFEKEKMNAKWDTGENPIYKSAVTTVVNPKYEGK
Integrin beta-1 (Homo sapiens) + Integrin alpha-4 (Homo sapiens), sequence (P13612 whole entry, looked up): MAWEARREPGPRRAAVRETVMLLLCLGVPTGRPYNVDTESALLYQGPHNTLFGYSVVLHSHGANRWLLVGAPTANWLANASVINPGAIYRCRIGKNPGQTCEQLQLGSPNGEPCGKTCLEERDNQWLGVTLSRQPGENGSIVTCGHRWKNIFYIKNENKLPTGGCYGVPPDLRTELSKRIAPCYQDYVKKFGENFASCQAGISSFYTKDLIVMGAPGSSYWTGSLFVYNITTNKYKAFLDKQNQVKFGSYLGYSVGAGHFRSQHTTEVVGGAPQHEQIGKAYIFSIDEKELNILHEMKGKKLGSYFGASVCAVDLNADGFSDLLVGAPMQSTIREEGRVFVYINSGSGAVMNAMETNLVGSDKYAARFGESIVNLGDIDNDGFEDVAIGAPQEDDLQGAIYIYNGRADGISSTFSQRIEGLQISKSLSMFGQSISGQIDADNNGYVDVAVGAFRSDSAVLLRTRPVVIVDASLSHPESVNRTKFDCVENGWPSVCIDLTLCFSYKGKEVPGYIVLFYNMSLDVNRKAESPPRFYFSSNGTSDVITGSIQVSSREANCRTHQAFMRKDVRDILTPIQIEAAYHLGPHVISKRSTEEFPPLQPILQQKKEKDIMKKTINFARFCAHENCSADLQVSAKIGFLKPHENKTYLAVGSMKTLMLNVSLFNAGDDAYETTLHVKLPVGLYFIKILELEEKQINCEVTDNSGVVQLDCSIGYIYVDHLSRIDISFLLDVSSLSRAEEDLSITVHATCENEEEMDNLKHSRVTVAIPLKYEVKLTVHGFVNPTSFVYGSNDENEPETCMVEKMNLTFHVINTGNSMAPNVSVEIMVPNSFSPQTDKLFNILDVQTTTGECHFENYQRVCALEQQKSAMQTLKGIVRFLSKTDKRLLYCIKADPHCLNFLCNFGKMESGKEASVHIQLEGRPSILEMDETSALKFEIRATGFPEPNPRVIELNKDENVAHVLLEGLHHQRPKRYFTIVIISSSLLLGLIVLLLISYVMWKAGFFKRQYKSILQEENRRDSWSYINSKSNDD

[3] = calorie-restriction mimetic ROS inhibitors, yeast – validation compound set, pilot screen (AID 2706;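 active = superoxide response below 65% of plate, a cut near 3 SD across the whole screen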;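 also: yeast exposed to compound for one week at 30 degrees C before staining; 100% = mean of all compound wells on the same plate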); conditions: S. cerevisiae aging, superoxide DHE fluorescence; at 10 µM; stronger effect = lower value
[4] = target: Beta-adrenergic receptor kinase 1 (Homo sapiens) (UniProt P25098); experiment: GRK2 binders displacing RNA aptamer, biochemical, validation, human GRK2, bead flow cytometry (AID 488806;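 active = aptamer binding inhibition above 30%, about 3 SD of noise from non-fluorescent compounds; inactive = inhibition at or below 30%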); conditions: bead-bound GRK2, FAM-aptamer displacement, at 10 µM, stronger effect = higher value
Beta-adrenergic receptor kinase 1 (Homo sapiens), sequence (P25098 whole entry, looked up): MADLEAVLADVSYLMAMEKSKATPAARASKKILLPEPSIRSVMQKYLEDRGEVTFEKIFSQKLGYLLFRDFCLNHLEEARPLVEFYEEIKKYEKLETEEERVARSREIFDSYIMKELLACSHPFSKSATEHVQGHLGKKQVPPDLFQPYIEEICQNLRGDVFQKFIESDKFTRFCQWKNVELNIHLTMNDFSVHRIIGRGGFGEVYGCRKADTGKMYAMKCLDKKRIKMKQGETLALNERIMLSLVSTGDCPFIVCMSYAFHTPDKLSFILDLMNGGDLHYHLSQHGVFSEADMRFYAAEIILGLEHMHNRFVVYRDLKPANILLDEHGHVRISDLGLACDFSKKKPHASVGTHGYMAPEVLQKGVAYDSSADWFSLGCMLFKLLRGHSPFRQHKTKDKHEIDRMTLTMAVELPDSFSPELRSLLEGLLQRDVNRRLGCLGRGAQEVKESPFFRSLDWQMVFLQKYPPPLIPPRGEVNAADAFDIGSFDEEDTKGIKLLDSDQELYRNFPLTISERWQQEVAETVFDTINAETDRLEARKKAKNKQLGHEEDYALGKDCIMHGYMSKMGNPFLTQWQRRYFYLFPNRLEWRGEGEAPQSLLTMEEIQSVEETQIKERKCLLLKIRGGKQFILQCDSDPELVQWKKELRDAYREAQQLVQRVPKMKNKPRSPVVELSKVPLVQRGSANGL

[5] = target: Beta-2 adrenergic receptor (Homo sapiens) (UniProt P07550); experiment: agonist-induced loss of surface beta2AR – cell-based, FAP fluorogen, flow cytometry, validation set, pilot screen (AID 504459;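 active = percent response above 42, roughly 3 SD of non-fluorescent test compounds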;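 also: agonist-driven loss of surface beta2AR via internalization measured by FAP dye flow cytometry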); conditions: Am2.2-beta2AR cells, at 10 µM, stronger effect = higher value
Beta-2 adrenergic receptor (Homo sapiens), sequence (P07550 whole entry, looked up): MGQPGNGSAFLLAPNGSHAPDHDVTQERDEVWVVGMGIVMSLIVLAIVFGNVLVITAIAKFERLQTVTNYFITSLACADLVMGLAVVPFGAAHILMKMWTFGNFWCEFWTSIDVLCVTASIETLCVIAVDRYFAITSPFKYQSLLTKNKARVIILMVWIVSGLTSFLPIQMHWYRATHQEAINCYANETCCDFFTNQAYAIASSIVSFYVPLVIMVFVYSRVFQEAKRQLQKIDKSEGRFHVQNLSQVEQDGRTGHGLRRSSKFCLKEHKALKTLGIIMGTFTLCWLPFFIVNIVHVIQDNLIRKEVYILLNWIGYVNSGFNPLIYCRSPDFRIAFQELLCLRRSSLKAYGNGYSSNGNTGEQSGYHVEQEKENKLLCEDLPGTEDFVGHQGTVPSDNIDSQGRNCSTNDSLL

[6] = target: AP-2 complex subunit beta (Homo sapiens) (UniProt P63010); experiment: beta-arrestin/AP2 interaction blockers – biochemical, validation set, GST-AP2 beads, flow cytometry, pilot screen (AID 504541;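 active = inhibition above 54%, about 3 SD of non-fluorescent compounds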;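 also: AP2 carries R879A mutation and is captured from E. coli lysate; bead-bound FITC arrestin peptide fluorescence measuring arrestin peptide binding to AP2; 0% = DMSO wells and 100% = excess unlabeled arrestin peptide control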); conditions: FITC arrestin peptide, at 10 µM, stronger effect = higher value, AP2 beta2 appendage fragment, R879A mutant
AP-2 complex subunit beta (Homo sapiens), sequence (P63010 whole entry, looked up, the tested form may be a part, one chain of several): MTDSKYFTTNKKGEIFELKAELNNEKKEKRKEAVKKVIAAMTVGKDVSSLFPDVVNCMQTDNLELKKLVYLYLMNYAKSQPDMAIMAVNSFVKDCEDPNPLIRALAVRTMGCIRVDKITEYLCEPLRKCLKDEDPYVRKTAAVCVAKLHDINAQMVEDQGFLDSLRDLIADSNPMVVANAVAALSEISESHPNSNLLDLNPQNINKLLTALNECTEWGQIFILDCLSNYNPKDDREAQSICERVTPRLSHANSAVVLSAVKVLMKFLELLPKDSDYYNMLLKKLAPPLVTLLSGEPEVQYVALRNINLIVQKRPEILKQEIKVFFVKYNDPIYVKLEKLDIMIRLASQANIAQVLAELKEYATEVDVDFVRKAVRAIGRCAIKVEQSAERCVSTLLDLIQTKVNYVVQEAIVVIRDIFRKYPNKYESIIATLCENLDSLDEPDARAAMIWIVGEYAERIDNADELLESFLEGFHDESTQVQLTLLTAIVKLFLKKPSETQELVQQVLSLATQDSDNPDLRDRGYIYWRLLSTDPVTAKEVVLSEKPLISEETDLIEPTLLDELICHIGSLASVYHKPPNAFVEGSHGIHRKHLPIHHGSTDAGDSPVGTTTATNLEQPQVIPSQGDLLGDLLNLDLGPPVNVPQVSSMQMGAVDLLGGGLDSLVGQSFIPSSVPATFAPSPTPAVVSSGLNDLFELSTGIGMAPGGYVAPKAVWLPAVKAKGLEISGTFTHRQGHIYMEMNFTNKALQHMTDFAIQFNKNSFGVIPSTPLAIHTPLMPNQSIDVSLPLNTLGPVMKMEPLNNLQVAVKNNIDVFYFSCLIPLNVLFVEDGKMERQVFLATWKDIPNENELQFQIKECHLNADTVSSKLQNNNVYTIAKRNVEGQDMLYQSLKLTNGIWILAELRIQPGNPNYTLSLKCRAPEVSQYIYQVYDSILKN

[7] = cytosolic pH regulators acting via V-ATPase – S. cerevisiae, pHLuorin, HTS validation (AID 504600; in the data active = response above about 15%;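 also: plate controls were DMSO for no effect and reference compound for full effect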); conditions: V-ATPase proton transport, at 10 µM, stronger effect = higher value
[8] = system: anti-desmoglein-3 scFv antibody binding to human DSG3; experiment: blockers of pathogenic pemphigus antibody–desmoglein-3 binding – biochemical, validation compound set, bead-based, flow cytometry, pilot screen (AID 588368;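 active = binding below the plate cutoff, the plate median minus 3 SD, with a reading above zero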;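 also: signal is the median channel fluorescence of bead-bound GFP antibody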); conditions: Protein G beads, DSG3-Fc, scFv-GFP binding, at 10 µM, stronger effect = lower value
[9] = Nile Red efflux blockade in pump-expressing yeast – validation compound set, multiplex, phenotypic, pilot screen (AID 588506;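 active = efflux inhibition above 0.42, the validation set average plus 4 SD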;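 also: Nile Red retained in cells so higher fluorescence means more efflux inhibition; 0 = negative control wells and 1 = enniatin B 25 µM full block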); conditions: S. cerevisiae pump-expressing triplex, Nile Red efflux flow cytometry; at 10 µM; stronger effect = higher value; the pumps come from Candida albicans
[10] = target: ATP-binding cassette sub-family B member 6 (Homo sapiens) (UniProt Q9NP58); experiment: blockers of ABCB6-driven porphyrin uptake – K562-ABCB6 cells, flow cytometry, validation set, pilot screen (AID 588550;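 active = inhibition above the screen-wide mean plus 3 SD, about 51%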;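 also: 0% = DMSO wells and 100% = benzethonium chloride 70 µM positive control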); conditions: K562-ABCB6 porphyrin accumulation, 1 h, at 10 µM, stronger effect = higher value
ATP-binding cassette sub-family B member 6 (Homo sapiens), sequence (Q9NP58 whole entry, looked up): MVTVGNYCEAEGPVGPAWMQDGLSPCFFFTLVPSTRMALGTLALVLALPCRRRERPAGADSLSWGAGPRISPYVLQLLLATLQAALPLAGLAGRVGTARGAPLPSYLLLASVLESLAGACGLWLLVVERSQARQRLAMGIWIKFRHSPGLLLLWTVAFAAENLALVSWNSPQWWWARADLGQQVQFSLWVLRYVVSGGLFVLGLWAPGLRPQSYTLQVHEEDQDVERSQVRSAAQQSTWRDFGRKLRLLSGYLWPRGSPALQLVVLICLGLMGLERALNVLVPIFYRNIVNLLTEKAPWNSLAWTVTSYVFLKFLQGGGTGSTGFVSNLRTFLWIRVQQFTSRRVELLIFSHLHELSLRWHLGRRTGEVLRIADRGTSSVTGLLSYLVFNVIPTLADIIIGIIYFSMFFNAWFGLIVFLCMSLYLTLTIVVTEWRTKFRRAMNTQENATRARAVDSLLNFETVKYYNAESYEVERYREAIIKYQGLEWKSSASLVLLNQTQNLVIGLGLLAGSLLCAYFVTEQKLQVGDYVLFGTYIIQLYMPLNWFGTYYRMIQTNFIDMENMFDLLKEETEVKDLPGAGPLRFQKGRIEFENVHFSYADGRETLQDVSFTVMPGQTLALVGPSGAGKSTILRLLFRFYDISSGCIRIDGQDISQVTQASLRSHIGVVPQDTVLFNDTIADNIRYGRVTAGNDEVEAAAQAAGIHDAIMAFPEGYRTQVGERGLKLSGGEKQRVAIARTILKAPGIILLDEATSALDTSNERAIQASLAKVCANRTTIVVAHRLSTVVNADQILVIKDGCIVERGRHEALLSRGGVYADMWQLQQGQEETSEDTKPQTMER

[11] = AML differentiation inducers, ER-HoxA9 marrow cells – cell-based, GFP/MAC1 double positive, flow cytometry, validation set, primary screen (AID 588685;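 active = differentiation response of at least 50%, scaled between solvent and reference control, from cells with both markers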;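 also: compound exposure lasts four days before antibody staining and flow analysis; 0% = DMSO wells and 100% = 5 µM fulvestrant positive control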); conditions: stronger effect = higher value, normalized: vehicle 0, fulvestrant 100

SMILES: O=C(NCCN1CCN(c2ccccc2)CC1)c1cccc(Br)c1
- GFP response, % of DMSO [1]: 100% (inactive)
- inhibition [2]: 17.1% (inactive)
- superoxide response (% of plate) [3]: 104% (inactive)
- aptamer binding inhibition [4]: 0% (inactive)
- response [5]: -3.55% (inactive)
- inhibition [6]: 13.8% (inactive)
- response [7]: -7.18% (inactive)
- binding (% of control) [8]: 103% (inactive)
- efflux inhibition (fraction of control) [9]: 0.05 (inactive)
- inhibition [10]: 6% (inactive)
- differentiation response [11]: 11.5% (inactive)

SMILES: C1COC(NC(C2CC2)C2CC2)=N1
- GFP response, % of DMSO [1]: 105% (inactive)
- inhibition [2]: 17.1% (inactive)
- superoxide response (% of plate) [3]: 96.6% (inactive)
- aptamer binding inhibition [4]: 3% (inactive)
- response [5]: 3.85% (inactive)
- inhibition [6]: 11.9% (inactive)
- response [7]: 9.25% (inactive)
- binding (% of control) [8]: 98.3% (inactive)
- efflux inhibition (fraction of control) [9]: 0.23 (inactive)
- inhibition [10]: 6% (inactive)
- differentiation response [11]: 0.82% (inactive)

SMILES: N#C/C(C(N)=O)=c1/ccc2c(c1)N1C3=C(CCCC3)CC3CCCCC31N=2 (stereo unspecified)
- GFP response, % of DMSO [1]: 100% (inactive)
- inhibition [2]: -74.8% (inactive)
- superoxide response (% of plate) [3]: 92.3% (inactive)
- aptamer binding inhibition [4]: -5% (inactive)
- response [5]: 5.12% (inactive)
- inhibition [6]: 46.9% (inactive)
- response [7]: -2.62% (inactive)
- binding (% of control) [8]: 98.3% (inactive)
- efflux inhibition (fraction of control) [9]: 0.37 (inactive)
- inhibition [10]: -58% (inactive)
- differentiation response [11]: -16.3% (inactive)

SMILES: CC(=O)OCC(=O)[C@@]1(O)CC[C@H]2[C@@H]3CCC4=CC(=O)CC[C@]4(C)[C@H]3[C@@H](O)C[C@@]21C
- GFP response, % of DMSO [1]: 97% (inactive)
- inhibition [2]: -4.6% (inactive)
- superoxide response (% of plate) [3]: 101% (inactive)
- aptamer binding inhibition [4]: -1% (inactive)
- response [5]: 6.11% (inactive)
- inhibition [6]: -11.1% (inactive)
- response [7]: 2.08% (inactive)
- binding (% of control) [8]: 98.4% (inactive)
- efflux inhibition (fraction of control) [9]: -0.26 (inactive)
- inhibition [10]: -2% (inactive)
- differentiation response [11]: -1.71% (inactive)

SMILES: COc1cc2c(cc1OC)C(c1ccccc1)=NCC2
- GFP response, % of DMSO [1]: 98.3% (inactive)
- inhibition [2]: 2.58% (inactive)
- superoxide response (% of plate) [3]: 93.7% (inactive)
- aptamer binding inhibition [4]: 3% (inactive)
- response [5]: 2.38% (inactive)
- inhibition [6]: 6.17% (inactive)
- response [7]: -0.17% (inactive)
- binding (% of control) [8]: 99% (inactive)
- efflux inhibition (fraction of control) [9]: 0.34 (inactive)
- inhibition [10]: 6% (inactive)
- differentiation response [11]: 1.64% (inactive)

SMILES: CS(=O)(=O)Nc1cccc(C(=O)CC2(O)C(=O)Nc3ccc(Br)cc32)c1 (stereo unspecified)
- GFP response, % of DMSO [1]: 101% (inactive)
- inhibition [2]: -10.8% (inactive)
- superoxide response (% of plate) [3]: 112% (inactive)
- aptamer binding inhibition [4]: 4% (inactive)
- response [5]: -1.29% (inactive)
- inhibition [6]: 50% (inactive)
- response [7]: -8.12% (inactive)
- binding (% of control) [8]: 101% (inactive)
- efflux inhibition (fraction of control) [9]: 0.08 (inactive)
- inhibition [10]: 7% (inactive)
- differentiation response [11]: 5.13% (inactive)

SMILES: CN(C)CCCN1c2ccccc2Sc2ccc(Cl)cc21
- GFP response, % of DMSO [1]: 94.3% (inactive)
- inhibition [2]: 7.43% (inactive) and 1.61% (inactive)
- superoxide response (% of plate) [3]: 98.3% (inactive) and 93.3% (inactive)
- aptamer binding inhibition [4]: -6% (inactive) and -20% (inactive)
- response [5]: 17.4% (inactive) and 15.9% (inactive)
- inhibition [6]: -3.39% (inactive) and -5.93% (inactive)
- response [7]: 10.8% (inactive) and 0.91% (inactive)
- binding (% of control) [8]: 107% (inactive) and 114% (inactive)
- efflux inhibition (fraction of control) [9]: -0.17 (inactive) and 0.55 (active)
- inhibition [10]: 10% (inactive) and 13% (inactive)
- differentiation response [11]: -7.37% (inactive) and 5.73% (inactive)

SMILES: NS(=O)(=O)c1cc2c(cc1C(F)(F)F)NC(Cc1ccccc1)NS2(=O)=O (stereo unspecified)
- GFP response, % of DMSO [1]: 101% (inactive)
- inhibition [2]: 7.43% (inactive)
- superoxide response (% of plate) [3]: 85% (inactive)
- aptamer binding inhibition [4]: 7% (inactive)
- response [5]: 1.02% (inactive)
- inhibition [6]: 21.3% (inactive)
- response [7]: -2.03% (inactive)
- binding (% of control) [8]: 97.4% (inactive)
- efflux inhibition (fraction of control) [9]: 0.05 (inactive)
- inhibition [10]: 6% (inactive)
- differentiation response [11]: -0.82% (inactive)

SMILES: C#C[C@]1(O)CC[C@H]2[C@@H]3CCC4=CC(=O)CC[C@@H]4[C@H]3CC[C@@]21CC
- GFP response, % of DMSO [1]: 95.7% (inactive)
- inhibition [2]: 15.1% (inactive)
- superoxide response (% of plate) [3]: 92.6% (inactive)
- aptamer binding inhibition [4]: 8% (inactive)
- response [5]: -17.9% (inactive)
- inhibition [6]: -1.43% (inactive)
- response [7]: 1.52% (inactive)
- binding (% of control) [8]: 98% (inactive)
- efflux inhibition (fraction of control) [9]: -0.04 (inactive)
- inhibition [10]: 7% (inactive)
- differentiation response [11]: 2.89% (inactive)

SMILES: CC(=O)Nc1ccccc1O
- GFP response, % of DMSO [1]: 98.7% (inactive)
- inhibition [2]: 6.46% (inactive)
- superoxide response (% of plate) [3]: 87.6% (inactive)
- aptamer binding inhibition [4]: 6% (inactive)
- response [5]: 2.64% (inactive)
- inhibition [6]: 0.05% (inactive)
- response [7]: 0.98% (inactive)
- binding (% of control) [8]: 101% (inactive)
- efflux inhibition (fraction of control) [9]: -0.28 (inactive)
- inhibition [10]: 8% (inactive)
- differentiation response [11]: 3.28% (inactive)

SMILES: CC(=O)CSc1ncnc2c1cnn2-c1ccccc1
- GFP response, % of DMSO [1]: 92.6% (inactive)
- inhibition [2]: 10.3% (inactive)
- superoxide response (% of plate) [3]: 85.6% (inactive)
- aptamer binding inhibition [4]: 1% (inactive)
- response [5]: 6.9% (inactive)
- inhibition [6]: 14.5% (inactive)
- response [7]: -1.56% (inactive)
- binding (% of control) [8]: 105% (inactive)
- efflux inhibition (fraction of control) [9]: 0.09 (inactive)
- inhibition [10]: 7% (inactive)
- differentiation response [11]: 6.55% (inactive)
